Whole data set: some 110,000 compounds, median “z-score” near -0.1, cut for the highest 2% near 2. For the sample, the highest values were picked, then their nearest neighbours and some compounds at random. Activity calls are given as the source filed them.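 How the source made its calls: active means z-score in the third read window above 3 or below -3; inactive means the rest.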 Residues, ends and D or L forms follow the SMILES beside them. *: point of attachment. OBn = c1ccc(CO*)cc1
biological target: Metabotropic glutamate receptor 8 (Rattus norvegicus) (UniProt P70579); experiment: rat mGluR8 modulators via GIRK flux, primary screen, cell-based, thallium flux, HTS (AID 488969); conditions: HEK293 rat mGluR8, GIRK (G protein-gated inwardly rectifying potassium channel) thallium flux, FluoZin2; at 10 µM; stronger effect = higher value; submaximal glutamate (EC20) added with thallium
Sequence (P70579 whole entry, looked up): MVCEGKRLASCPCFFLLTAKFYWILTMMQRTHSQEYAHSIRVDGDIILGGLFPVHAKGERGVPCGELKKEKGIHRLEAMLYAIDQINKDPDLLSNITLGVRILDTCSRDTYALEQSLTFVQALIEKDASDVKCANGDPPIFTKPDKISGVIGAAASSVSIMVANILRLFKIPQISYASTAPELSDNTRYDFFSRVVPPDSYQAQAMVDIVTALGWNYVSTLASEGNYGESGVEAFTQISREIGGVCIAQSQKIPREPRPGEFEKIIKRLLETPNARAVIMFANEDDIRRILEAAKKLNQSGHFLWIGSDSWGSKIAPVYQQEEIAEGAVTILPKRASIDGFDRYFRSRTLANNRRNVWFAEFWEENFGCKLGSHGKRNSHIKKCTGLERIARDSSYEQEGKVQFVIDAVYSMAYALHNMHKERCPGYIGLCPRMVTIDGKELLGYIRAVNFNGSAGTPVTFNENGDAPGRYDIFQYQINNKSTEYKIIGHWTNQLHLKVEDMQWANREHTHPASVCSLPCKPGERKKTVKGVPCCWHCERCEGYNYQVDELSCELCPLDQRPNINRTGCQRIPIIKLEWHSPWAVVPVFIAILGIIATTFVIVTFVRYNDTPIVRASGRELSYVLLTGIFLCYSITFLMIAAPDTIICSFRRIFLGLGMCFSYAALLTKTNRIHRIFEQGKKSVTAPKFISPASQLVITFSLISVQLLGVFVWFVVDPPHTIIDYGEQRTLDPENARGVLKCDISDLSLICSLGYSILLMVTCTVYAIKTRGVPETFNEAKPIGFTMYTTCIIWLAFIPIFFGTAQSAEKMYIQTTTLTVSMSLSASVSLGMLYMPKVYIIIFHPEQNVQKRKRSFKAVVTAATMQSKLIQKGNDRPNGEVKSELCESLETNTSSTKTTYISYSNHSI

Point of comparison: `OC(COc1ccc(OCc2ccccc2)cc1)CN1CCCCC1` (stereo not drawn), z-score 2.76. Against it:
- CN(C)c1ccc(CN(C(=O)COc2ccccc2)C2CCS(=O)(=O)C2)cc1 (stereo not drawn) — lower, -0.709
- O=C(NCc1cn(-c2ccccc2)nc1-c1ccccc1)c1ccc([N+](=O)[O-])cc1 — lower, -0.0499
- O=C(CSc1cc(Cl)ccc1Cl)NCC1CCCO1 (stereo not drawn) — lower, -0.0958
- Cc1ccccc1-n1c(SCc2csc(Nc3ccccc3)n2)nnc1-c1cccnc1 — lower, -0.897
- c1ccc(Oc2cccc(CN3CCCCC3)c2)cc1 — lower, -0.282
- CCN1CCN(Cc2cccc(Oc3ccc(Cl)cc3)c2)CC1 — lower, 0.924
- CN1CCN(Cc2cccc(Oc3ccccc3)c2)CC1 — lower, 0.0807
- CCN1CCN(Cc2cccc(Oc3ccccc3)c2)CC1 — lower, 0.156
- CCc1ccc(Nc2nnc(SCC(=O)N(C)CC(=O)Nc3ccccc3CC)s2)cc1 — lower, -0.439
- CSc1nccc(Oc2ccc(C#N)cc2)n1 — lower, -0.172
- CC1=C/C(=N\OS(=O)(=O)c2ccccc2)C=CC1=O — higher, 3
- CC1=C/C(=N\OS(=O)(=O)c2ccccc2)C(C)=CC1=O — lower, -0.189
- CC1=CC(=O)C=C(C)C1=NOS(=O)(=O)c1ccccc1 — lower, 0.257
- Cc1ccc(C(=O)N2CC(C)OC(C)C2)c(Cl)c1 (stereo not drawn) — lower, -0.0463
- Cc1ccc(-n2c(Cc3cccn3C)nnc2SCC(=O)Nc2cc(C)on2)cc1 — lower, -0.345
- CCNC(=S)NNC(=O)c1csc(CC)c1 — lower, -0.163
- Cc1cccc(NC(=S)NNC(=O)c2sccc2C)c1 — lower, 2.13
- CCc1cc(C(=O)NNC(=S)Nc2ccccc2C)cs1 — lower, 1.47
- CCc1cc(C(=O)NNC(=S)NCc2ccccc2)cs1 — lower, 0.0336
- CCCCNC(=S)NNC(=O)c1csc(CC)c1 — lower, -0.0512
- Cc1ccc(C)c(NC(=S)NNC(=O)c2sccc2C)c1 — lower, 1.53
- CNC(=S)NNC(=O)c1sccc1C — lower, -0.0354
- Cc1nn2c3c(cnc2c1-c1ccccc1)C(=O)CCC3 — lower, -0.149
- CC(C)(C)C(=O)NC1(C(F)(F)F)N=C2SCCN2C1=O (stereo not drawn) — lower, -0.137
- O=C(COc1ccc(S(=O)(=O)NC2CCCCC2)cc1)NCc1cccnc1 — lower, -0.589
- COc1cc(-c2nc3ccccc3c(=O)n2N)cc(OC)c1OC — lower, -0.0215
- O=C(CSc1ccc2nnc(-c3ccc(Cl)cc3)n2n1)N1CCCc2ccccc21 — lower, 0.00121
- Cc1cc2nc3c(nc2cc1C)C1(C(=O)N(C)C)CCC3(C)C1(C)C (stereo not drawn) — lower, -0.192
- Cc1cccc(-n2ncc3c(NCc4cccs4)ncnc32)c1 — lower, -0.705
- O=c1c2ccccc2c(-c2ccccc2)nn1Cc1ccc(Cl)cc1 — lower, -0.152
- Cc1ccc2[nH]c3c(=O)n(CCC4=CCCCC4)cnc3c2c1 — lower, -0.447
- Cn1c(-c2ccccc2O)cc2ccccc21 — lower, 0.085
- Cc1occc1C(=O)N=Nc1c(O)[nH]c2ccc(Br)cc12 — lower, -0.135
- CCC(=O)NC(=S)Nc1ccc(NC(=O)c2ccc(OC)cc2)cc1 — lower, -0.111
- O=C(Nc1ccccc1Sc1ccccc1)C1CCCO1 (stereo not drawn) — lower, -0.775
- CC(=O)c1ccc(NC(=O)C2CCCN2S(=O)(=O)c2cccc3cccnc23)cc1 (stereo not drawn) — lower, -0.24
- Cc1ccc(NC(=O)C2CCCN2S(=O)(=O)c2cccc3cccnc23)cc1F (stereo not drawn) — higher, 2.9
- Cc1ccccc1NC(=O)C1CCCN1S(=O)(=O)c1cccc2cccnc12 (stereo not drawn) — lower, -0.0844
- Cc1cccc(NC(=O)C2CCCN2S(=O)(=O)c2cccc3cccnc23)c1 (stereo not drawn) — lower, 0.22
- O=C(Nc1cccc(F)c1)C1CCCN1S(=O)(=O)c1cccc2cccnc12 (stereo not drawn) — lower, -0.182
- COc1ccc(-c2cn3c(C)c(C(=O)N4CCN(c5ccc(F)cc5)CC4)sc3n2)cc1 — lower, 0.116
- COc1cccc(CNCCSc2nnnn2C)c1OC — lower, 0.709
- O=C(CSc1ccc2ccccc2c1)NCc1cccs1 — lower, 0.0417
- Cc1csc(SCC(=O)NCc2cccs2)n1 — lower, 0.824
- O=C(NCc1cccnc1)c1cccc(C(F)(F)F)c1 — lower, -0.793
- COc1ccccc1CNCc1ccc(OC)c(OC)c1OC — lower, 2.07
- COc1ccccc1CNCc1cccs1 — lower, 0.411
- COc1cccc(CNCc2ccc(SC)cc2)c1OC — lower, -0.19
- CC1(C)CNC(=O)C=C(c2ccccc2)C1 — lower, -0.176
- Cc1ccc(S(=O)(=O)N(C)CC(=O)O/N=C(\N)c2ccc([N+](=O)[O-])cc2)cc1 — lower, -0.621
- CCOn1c(=O)c(-c2ccc(Cl)cc2)[n+]([O-])c2ccccc21 — lower, 0.119
- COn1c(=O)c(-c2ccc(Cl)cc2)[n+]([O-])c2ccccc21 — lower, -0.503
- Cc1ccc(C)c(-n2[nH]c3c4c(ccc3c2=O)C(=O)c2ccccc2C4=O)c1 — lower, 0.0628
- O=C(Nc1ccncc1)c1ccc2c(c1)C(=O)N(CC1CCCO1)C2=O (stereo not drawn) — lower, -0.193
- Cc1cc(NC(=O)c2ccc3c(c2)C(=O)N(C2CCCCC2)C3=O)no1 — lower, 0.19
- CCOC(=O)N1CCN(c2cc(=O)n(-c3ccc(OCC)cc3)c(=O)[nH]2)CC1 — lower, -0.000123
- O=C(N/N=C\c1ccc(Cl)cc1Cl)c1sccc1-n1cccc1 — lower, -0.203
- O=C(NNC(=O)c1sccc1-n1cccc1)c1ccccc1 — lower, 0.869
- O=C(NNS(=O)(=O)c1ccc(Cl)cc1)c1sccc1-n1cccc1 — lower, 0.249
- O=C(NNS(=O)(=O)c1cc(Cl)cc(Cl)c1)c1sccc1-n1cccc1 — lower, 1.93
- CCOC(=O)N/N=C(C)/C=C/c1ccco1 — lower, 0.31
- CCC(Oc1ccccc1)C(=O)N1CCN(C(=O)C(CC)Oc2ccccc2)CC1 (stereo not drawn) — lower, -0.159
- Cn1c(SCC(=O)NNC(=O)Cc2ccccc2)nnc1-c1ccc(Cl)cc1 — lower, -0.126
- N=C1/C(=C/c2cccn2-c2ccc([N+](=O)[O-])cc2)C(=O)N=C2SC=CN12 — lower, -0.214
- N=C1/C(=C/c2cccn2-c2cccc([N+](=O)[O-])c2)C(=O)N=C2SC=CN12 — lower, -0.207
- CC(C)c1ccc(-n2cccc2/C=C2/C(=N)N3C=CSC3=NC2=O)cc1 — lower, 2.17
- CC1CCN(c2c([N+](=O)[O-])c(=O)n(-c3ccccc3)c3ccccc23)CC1 — lower, 0.00884
- N#C/C(=C/c1ccc(OCc2ccccc2)cc1)C(=O)NC1CCCCC1 — lower, 0.0182
- O=C(NCCN1CCCC1)c1ccc(CS(=O)(=O)c2c(Cl)cccc2Cl)o1 — lower, -0.063
- O=C(c1sc2cc(F)ccc2c1Cl)N1CCN(c2cccc(Cl)c2)CC1 — lower, -0.403
- CCCCCCC(=O)NC(Nc1ccc(S(N)(=O)=O)cc1)C(Cl)(Cl)Cl (stereo not drawn) — lower, -0.259
- Cn1ncc2c(=O)n(CC(=O)NC34CC5CC(CC(C5)C3)C4)cnc21 — lower, -0.265
- COC(=O)C1=NN(N=O)C2(CC(=O)N(c3cc(C)cc(C)c3)C2=O)C1 (stereo not drawn) — lower, -0.194
- Cc1ccc(C)n1-c1ccc(C(=O)NCC2CCCO2)cc1 (stereo not drawn) — lower, -0.25
- O=c1[nH]c2cc3c(cc2cc1C(c1nnnn1C1CCCCC1)N1CCSCC1)OCCO3 (stereo not drawn) — lower, 0.278
- CCC(=O)N1CCc2cc(S(=O)(=O)NCCCOC)ccc21 — lower, -0.216
- Cc1nc2ccccn2c1C(=O)N/N=C/c1ccc2c(c1)OCO2 — lower, 0.65
- COCCn1c(SCC(=O)c2ccc3c(c2)OCCO3)nnc1-c1ccoc1C — lower, -0.231
- O=c1nc(NCc2ccccc2Cl)cn[nH]1 — lower, 0.66
- CC(Nc1ccc(Br)cc1)C(=O)N/N=C/c1ccccc1OCc1ccccc1 (stereo not drawn) — lower, -0.283
- COc1ccc(NC(=O)C23CCC(C)(C(=O)O2)C3(C)C)cc1 (stereo not drawn) — lower, 0.0605
- COC(=O)c1cc(NC(=O)C23CCC(C)(C(=O)O2)C3(C)C)cc(C(=O)OC)c1 (stereo not drawn) — lower, 0.577
- COC(=O)c1ccc(NC(=O)C23CCC(C)(C(=O)O2)C3(C)C)cc1 (stereo not drawn) — lower, 2.35
- Cc1cs/c(=N\N=C\c2ccccc2)n1Cc1ccco1 — lower, -0.431
- Cc1csc(=NC(=O)c2ccccc2)n1Cc1ccco1 — lower, -0.784
- CC(C(=O)Nc1ccc(F)c(F)c1F)N(C)CC(=O)Nc1ccccc1Br (stereo not drawn) — lower, -0.465
- O=C(c1ccccc1)c1ccc(OCC(O)CN2CCN(S(=O)(=O)N3CCCCC3)CC2)cc1 (stereo not drawn) — lower, 0.198
- O=C(c1ccccc1)c1ccc(OCC(O)CN2CCCCC2)cc1 (stereo not drawn) — lower, 2.13
- OC(COc1ccc(OCc2ccccc2)cc1)CN1CCOCC1 (stereo not drawn) — lower, -0.0779
- O=C(c1ccccc1)c1ccc(OCC(O)CN2CCOCC2)cc1 (stereo not drawn) — lower, -0.0655
- OC(COc1ccc(OCC(O)CN2CCCCCC2)cc1)CN1CCCCCC1 (stereo not drawn) — lower, -0.0132
- COc1ccc2nc(C)cc(SCC(=O)N/N=C/c3ccccc3)c2c1 — lower, 0.834
- Cn1nnnc1SCC(=O)NC1CCCCC1 — lower, -0.00615
- CCn1nnnc1SCC(=O)N(C1CCCCC1)C1CCCCC1 — lower, -0.262
- Cn1nnnc1SCC(=O)N(C1CCCCC1)C1CCCCC1 — lower, 2.45
- Cc1ccc2cc(CN(CCN3CCCC3)C(=O)Nc3ccccc3)c(=O)[nH]c2c1C — lower, -0.236
- Cc1ccc2cc(CN(CCN3CCCC3)C(=O)Nc3ccc(F)cc3)c(=O)[nH]c2c1C — lower, 2.05
- Cc1ccc(C)c2[nH]c(=O)c(CN(CCN3CCCC3)C(=O)Nc3ccc(F)cc3)cc12 — lower, 0.644
- CCC(C)C(N)C(=O)NC(CCC(=O)OCc1ccccc1)C(N)=O (stereo not drawn) (H-Ile-Glu(OBn)-NH2; configuration not given here) — lower, 0.0296

For `CN1CCN(Cc2cccc(Oc3ccc(Cl)cc3)c2)CC1`, the z-score was 4 (active).
For `CC1CCCN(Cc2cccc(Oc3ccccc3)c2)C1` (stereo not drawn), the z-score was 6.29 (active).
For `CCc1cc(C(=O)NNC(=S)Nc2cccc(C)c2)cs1`, the z-score was 7.17 (active).
In the case of `CCc1cc(C(=O)NNC(=S)Nc2cc(C)ccc2C)cs1`, the z-score is reported as 6.35 (active).
With `CC(=O)c1cccc(NC(=O)C2CCCN2S(=O)(=O)c2cccc3cccnc23)c1` (stereo not drawn) the z-score was 4.14 (active).
With `O=C(CSc1cccc2cccc(Cl)c12)NCc1cccs1` the z-score was 3.5 (active).
For `O=c1c(-c2ccc(Cl)cc2)[n+]([O-])c2ccccc2n1O`, the z-score was 14 (active).
For `O=C(Nc1ccncc1)c1ccc2c(c1)C(=O)N(C1CCCCC1)C2=O`, the z-score was 6.89 (active).
`O=C(NNC(=O)c1sccc1-n1cccc1)c1ccc(Cl)cc1` was tested, and the z-score was 3.06 (active).
In the case of `O=C(NNC(=O)c1sccc1-n1cccc1)c1cccc(Cl)c1`, the z-score is reported as 4.1 (active).
For `CCCCN(C)C1=CC2=CC(=C(C#N)C#N)CCC2CC1` (stereo not drawn), the z-score was 5.11 (active).
For `N#CC(C#N)=C1C=C2C=C(N3CCCCC3)CCC2CC1` (stereo not drawn), the z-score was 10.9 (active).
For `Cc1cs/c(=N\N=C\c2cccc([N+](=O)[O-])c2)n1Cc1ccco1`, the z-score was 5.13 (active).

Reference: PubChem BioAssay AID488969 (Vanderbilt High Throughput Screening Facility, 2010)
